In the library only some 8.1% were active in any assay of this set; here they are far more common.
RORgamma inh: qHTS for inhibitors of ROR gamma transcriptional activity | Potency, µM (highest dose often 53.6 µM), for the others: at the highest dose activity change, negative = inhibition, actives largely listed as inhibitors | Drosophila S2 Gal4-RORgamma UAS-luciferase reporter, 20 h | 310,000 tested, 5.4% active | AID 2551, 2010; also: % is scaled to controls: 0 for no effect and ±100 for the full control effect; nearly all actives have a fitted effect of over 60% in size
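A Gal4/UAS one-hybrid system in insect cells: metallothionein-promoter Gal4–ROR gamma fusion plus Photinus luciferase reporter. Copper sulfate 700 uM final, 20 hr ambient incubation, luminescent detection after 10 min with reagent.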
VP16 counter: VP16 counterscreen qHTS for inhibitors of ROR gamma transcriptional activity; Drosophila S2 Gal4-VP16 UAS-luciferase, luminescence, 20 h; Potency, µM (titrated, usually from 53.6 µM), for inactives: at the top dose activity, negative = inhibition, most hits filed as inhibitors; 310,000 tested, 3.5% active; AID 2546, 2010;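 also: Gal4-VP16 expression switched on by copper sulfate through the metallothionein promoter; % is scaled to controls: 0 for no effect and ±100 for the full control effect; nearly all actives have a fitted effect of over 50% in size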
PINK1 expr mod: A Quantitative High throughput Screen to Identify Chemical Modulators of PINK1 Expression; PINK1 immunofluorescence, high-content cytometry, 24 h; Potency, µM (top dose mostly 76.6 µM), inactives show at the top dose activation (PINK1 increase), actives largely listed as activators; 410,000 tested, 0.2% active; active = well fitted activation curve with a large enough effect; inconclusive = small, poorly fitted or top-dose-only effect; cell line not stated here; also: % of control where 0% means no effect; nearly all actives have a fitted effect of over 65% in size
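Decision-based qHTS: stable cells, 24 h exposure to five compound concentrations, CCCP as control. Fixed cells stained for PINK1 plus nuclear, mitochondrial and cell markers, cytometer read.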
ClpP mod: qHTS Assay for Activators of ClpP; ATP-dependent Clp protease proteolytic subunit (Bacillus subtilis (strain 168)), P80244; purified B. subtilis ClpP, FRET peptide cleavage, 20 min; Potency, µM (top dose mostly 57.5 µM), for the others: at the top dose activity change, negative = active; 340,000 tested, 1.9% active; AID 651965, 2013; active = well fitted falling curve with a large enough effect; inconclusive = small, poorly fitted or top-dose-only effect; inactive = no such curve, though single readings can be large or run the other way; also: the source files actives as falling curves though it sought activators and does not explain the sign; nearly all actives have a fitted effect of over 65% in size
Target sequence (P80244 whole entry, looked up): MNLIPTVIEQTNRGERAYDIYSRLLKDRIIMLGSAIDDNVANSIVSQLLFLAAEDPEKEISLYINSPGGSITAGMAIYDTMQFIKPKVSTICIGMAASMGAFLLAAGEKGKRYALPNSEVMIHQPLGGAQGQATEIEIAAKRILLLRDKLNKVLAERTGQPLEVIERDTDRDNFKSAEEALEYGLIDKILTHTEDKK
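Buffer: 100 mM Tris/HCl pH8, 100 mM KCl, 0.05% low protease BSA, 2.5% glycerol, 0.01% Tween-20. ClpP 10 microg/mL final; 20 min RT; delta FRET normalized to ADEP and DMSO controls.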
Sfp inh: qHTS Assay for Inhibitors of Bacillus subtilis Sfp phosphopantetheinyl transferase (PPTase) | Potency, µM, without a hit: largest response in the series, negative = inhibition, actives largely listed as inhibitors | 310,000 tested, 3.5% active | Biochemical Sfp PPTase activity, qHTS;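 also: the enzyme is Sfp with the accession as filed and its product quenches rhodamine fluorescence; 0% = enzyme reaction without inhibitor and -100% = no enzyme wells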
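Step 1, compound plus 15 nM Sfp-PPTase, 15 min, room temperature. Step 2, add rhodamine-CoA (5 uM) and BHQ-2-YbbR (12.5 uM). Step 3, read 525/598 nm fluorescence at 0 and 30 min.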
Epigenetic reg: Quantitative High-Throughput Screen for Regulators of Epigenetic Control; Potency, µM (series often up to 53.9 µM), for inactives: at the highest dose GFP activation, usual class: activators; murine LDR cells, GFP reporter derepression, 30 h; 280,000 tested, 0.2% active; also: % of control where 0% means no effect; nearly all actives have a fitted effect of over 60% in size
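Murine LDR cells bearing a silenced CMV-driven GFP reporter were exposed to compound for 30 h at 37 C. After PBS washes, GFP-positive cells (20-120 um objects) counted by laser-scanning microplate cytometry.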
* = called active by the depositor; u = inconclusive; x = no result shown; [ ] = dose if it differs, or a comment. Unless noted, calls follow the shape of the dose curve; as a rule, active = well fitted curve in the direction sought with a large enough effect; inconclusive = small, poorly fitted or top-dose-only effect, or another doubt; inactive = no such curve, though single readings can be large; an effect the other way counts as inactive or inconclusive. Potency is read from the fitted curve at half-maximal effect.

SMILES | RORgamma inh | VP16 counter | PINK1 expr mod | ClpP mod | Sfp inh | Epigenetic reg
Cc1ccc(/C=N/NC(=O)c2ccc3c(c2)OCCO3)s1 | 5.6µM* | u | 6% | x | -8% | 1%
CCC(Sc1n[nH]c(=O)[nH]c1=O)C(=O)OCc1ccccc1 (stereo not drawn) | -3% | -6% | 1% | 0% | u | 3%
COc1ccc(/C=N\NC(=O)c2ccccc2)cc1COc1ccccc1 | u | u | 3% | u | 7% | x
CCOc1ccccc1N1CCN(C/C=C/c2ccc(N(C)C)cc2)CC1 | -9% | -1% | 1% | 28µM* | -30% | -2%
CC1CC(C)(C)NC(=S)N1CCCC(=O)Nc1ccc(F)cc1 (stereo not drawn) | 13µM* | u | -1% | -2% | 16% | 0%
O=C(c1ccccc1Br)N(Cc1ccco1)Cc1ccco1 | x | x | -1% | -3% | x | 0%
C=CCN(c1ccccc1)S(=O)(=O)c1cccc(C(=O)N2CCCC2)c1 | x | x | 4% | 1% | x | x
COc1cc(C(=S)N2CCN(c3cccc(Cl)c3)CC2)ccc1O | 28% | -15% | 5% | x | 10µM* | 6%
CCc1ccc(NC(=O)C(=O)NCC(c2cccnc2)N2CCOCC2)cc1 (stereo not drawn) | x | x | 0% | -1% | x | 0%
COc1cc(-c2cc3n(C)c(C)c(CCC(=O)NCc4ccccc4)c(=O)n3n2)cc(OC)c1OC | x | x | 0% | -10% | x | 1%
COc1cc(NC(=O)CN2CCN(Cc3ccc4c(c3)OCO4)CC2)cc(OC)c1 | -1% | -1% | -1% | 0% | 56µM* | 0%
CCOc1ccc(-n2nc(CO)c(C(=O)NCC(C)O)n2)cc1 (stereo not drawn) | x | x | 0% | 14µM* | x | -1%
CC(C)CC(=O)NC(=S)Nc1ccc(N2CCOCC2)c(Cl)c1 | 7.9µM* | u | -1% | x | 5% | -2%
NNc1nc2c(F)cccc2s1 | 16µM* | u | 5% | -4% | u | 0%
Cc1cc2ccccc2c(=O)n1CC(=O)NCC(=O)N1CCN(c2ccccc2)CC1 | 1% | -7% | 1% | -26% | 50µM* | -6%
COc1ccc(/C=C/C(=O)c2c(C)cc(C)[nH]c2=O)c2ccccc12 | u | 14µM* | 3% | x | 8% | x
C=CCN1C(=O)C(Cc2ccc(OC)cc2)S/C1=N\N=C\c1cccs1 (stereo not drawn) | 2% | 10% | 7% | 1% | -4% | 0%
COc1cccc(/C=N/NC(=O)c2ccc(=O)n(C)c2)c1O | 0.63µM* | 3.2µM* | 0% | 0% | 14% | 0%
NS(=O)(=O)c1nn2cc(-c3ccccc3)nc2s1 | u | u | x | x | 6% | x
COc1ccc(CCNC(=O)CCCCn2c(=O)c3ccccc3n(Cc3cc(C)ccc3C)c2=O)cc1OC | x | x | -1% | 0% | x | -1%
CC1CC(C)CN(S(=O)(=O)c2ccc(C(=O)Nc3sccc3C(N)=O)cc2)C1 (stereo not drawn) | -14% | u | -1% | -4% | 1% | 0%
COc1cc(CCC(=O)NCc2ccc3c(c2)CCN3C(=O)c2cccc(C)c2)cc(OC)c1OC | x | x | 0% | -3% | x | 0%
O=C(O)CCC(=O)Nc1ccc(C(=O)OC2CCCCC2)cc1 | 18µM* | u | x | 0% | 1% | 0%
CC(=O)CCc1oc2ccc([N+](=O)[O-])cc2c1-c1ccc(C)o1 | 0% | 4% | 0% | x | -20% | 4%

Screening data: PubChem BioAssay, National Center for Advancing Translational Sciences (NCATS)
